Holding throughout (test): cell proliferation relative to vehicle (% of vehicle); higher = less growth inhibition
Common to all, as to settings: 72 h

Experiment [1] deals with U2932 TK216-resistant clone 2. A digest of the protocol:
(§1)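 A targeted inhibitor library of 348 compounds was tested on the ABC-DLBCL line U2932, both parental and two clones made resistant to an ETS-targeting agent by repeated exposure over almost a year. Cells were grown at 37°C and 5% CO2 in medium with 10% FBS, then treated at 500 nM or 50 nM for 72 h. MTT was added for 4 h, stopped with 25% SDS, and absorbance was read on a Cytation 3. Proliferation is reported as percent of proliferating cells relative to vehicle (DMSO).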

For experiment [2], the system named is U2932 TK216-resistant clone 3. The procedure, abridged: as §1
Experiment [3] has as its system U2932 parental. The procedure, abridged:
as §1

`Cc1[nH]nc2ccc(-c3cncc(OC[C@@H](N)Cc4ccccc4)c3)cc12`: the cell proliferation was 95.6 in experiment [1] (50 nM); 41.7 in experiment [1] (500 nM); 99.4 in experiment [2] (50 nM); 40.6 in experiment [2] (500 nM); 93.5 in experiment [3] (50 nM); 31.7 in experiment [3] (500 nM).
For the compound `NC(=O)c1ccc(-c2nc(-c3ccccn3)c(-c3ccc4c(c3)OCO4)[nH]2)cc1`, the cell proliferation in experiment [1] (50 nM) is 115; in experiment [1] (500 nM), 109; in experiment [2] (50 nM), 100; in experiment [2] (500 nM) it was 102; in experiment [3] (50 nM) it was 101; in experiment [3] (500 nM), 101.
`Oc1ccc(-c2nc(-c3ccc(F)cc3)c(-c3ccncc3)[nH]2)cc1`: the cell proliferation in experiment [1] (50 nM) was 109; in experiment [1] (500 nM), 105; in experiment [2] (50 nM) it was 96.2; in experiment [2] (500 nM), 98.7; in experiment [3] (50 nM), 102; in experiment [3] (500 nM) it was 99.2.
As for `CCCCc1nc2cc(/C=C/C(=O)NO)ccc2n1CCN(CC)CC` [Pracinostat (SB939)], the cell proliferation in experiment [1] (50 nM) stood at 107; in experiment [1] (500 nM) it was 54; in experiment [2] (50 nM), 89.2; in experiment [2] (500 nM), 64.4; in experiment [3] (50 nM), 91.7; in experiment [3] (500 nM), 50.1.
On to `Cc1cnc(-c2cnc(NCCNc3ccc(C#N)cn3)nc2-c2ccc(Cl)cc2Cl)[nH]1`, for which the cell proliferation in experiment [1] (50 nM) was found to be 101; in experiment [1] (500 nM), 97.6; in experiment [2] (50 nM), 107; in experiment [2] (500 nM), 96.8; in experiment [3] (50 nM), 99.8; in experiment [3] (500 nM), 95.
On to `CC[C@H](Nc1ncnc2[nH]cnc12)c1nc2cccc(F)c2c(=O)n1-c1ccccc1` [CAL-101 (Idelalisib, GS-1101)], for which the cell proliferation in experiment [1] (50 nM) amounted to 103; in experiment [1] (500 nM), 109; in experiment [2] (50 nM), 97.8; in experiment [2] (500 nM), 99.3; in experiment [3] (50 nM), 92.6; in experiment [3] (500 nM) it was 96.6.
Turning to `CS(=O)(=O)CCNCc1ccc(-c2ccc3ncnc(Nc4ccc(OCc5cccc(F)c5)c(Cl)c4)c3c2)o1`, the cell proliferation in experiment [1] (50 nM) came out at 101; in experiment [1] (500 nM), 85.9; in experiment [2] (50 nM) it was 94.2; in experiment [2] (500 nM) it was 84.4; in experiment [3] (50 nM), 96.6; in experiment [3] (500 nM) it was 97.3.
Turning to `CC(C)CCN1c2nc(Nc3cc(F)c(O)c(F)c3)ncc2N(C)C(=O)C1C` (centres undefined), the cell proliferation stood at 114 in experiment [1] (50 nM); 99.9 in experiment [1] (500 nM); 106 in experiment [2] (50 nM); 91.3 in experiment [2] (500 nM); 105 in experiment [3] (50 nM); 97.3 in experiment [3] (500 nM).
Consider `CC1(C)CNc2cc(NC(=O)c3cccnc3NCc3ccncc3)ccc21` [Motesanib Diphosphate (AMG-706)], for which the cell proliferation in experiment [1] (50 nM) is 103; in experiment [1] (500 nM), 97.7; in experiment [2] (50 nM) it was 104; in experiment [2] (500 nM) it was 87.8; in experiment [3] (50 nM), 97.4; in experiment [3] (500 nM), 93.9.
Take `C[C@@H](Oc1cc(-n2cnc3ccc(CN4CCN(C)CC4)cc32)sc1C(N)=O)c1ccccc1C(F)(F)F`: the cell proliferation in experiment [1] (50 nM) turned out to be 8.44; in experiment [1] (500 nM) it was 10; in experiment [2] (50 nM), 5.99; in experiment [2] (500 nM), 14.8; in experiment [3] (50 nM), 8; in experiment [3] (500 nM), 10.6.
As for `FC(F)(F)c1ccc(/C=C/c2nc(COc3ccc(CCCCn4ccnn4)cc3)co2)cc1` [Mubritinib (TAK 165)], the cell proliferation stood at 90.7 in experiment [1] (50 nM); 61 in experiment [1] (500 nM); 80.9 in experiment [2] (50 nM); 63.5 in experiment [2] (500 nM); 85.6 in experiment [3] (50 nM); 57.4 in experiment [3] (500 nM).
On to `CN[C@@H](C)C(=O)N[C@H](C(=O)N1CCC[C@H]1C(=O)Nc1snnc1-c1ccccc1)C1CCCCC1`, for which the cell proliferation in experiment [1] (50 nM) was found to be 102; in experiment [1] (500 nM), 111; in experiment [2] (50 nM), 97.2; in experiment [2] (500 nM), 107; in experiment [3] (50 nM) it was 95; in experiment [3] (500 nM), 103.
Regarding `Nc1cccc2c1C(=O)N(C1CCC(=O)NC1=O)C2=O` (centres undefined) [Pomalidomide], the cell proliferation was found to be 95.8 in experiment [1] (50 nM); 94.7 in experiment [1] (500 nM); 91 in experiment [2] (50 nM); 84.7 in experiment [2] (500 nM); 93.2 in experiment [3] (50 nM); 84.3 in experiment [3] (500 nM).
Turning to `NC(=O)c1ncn([C@@H]2O[C@H](CO)[C@@H](O)[C@H]2O)c1N` [Acadesine], the cell proliferation came out at 88.9 in experiment [1] (50 nM); 94.5 in experiment [1] (500 nM); 98.7 in experiment [2] (50 nM); 98.1 in experiment [2] (500 nM); 102 in experiment [3] (50 nM); 98.4 in experiment [3] (500 nM).
As for `CNC(=O)c1ccccc1Sc1ccc2c(/C=C/c3ccccn3)n[nH]c2c1` [Axitinib], the cell proliferation in experiment [1] (50 nM) was 110; in experiment [1] (500 nM), 92.8; in experiment [2] (50 nM) it was 102; in experiment [2] (500 nM), 92.8; in experiment [3] (50 nM) it was 95.6; in experiment [3] (500 nM), 87.4.
Consider `CC[C@@]1(O)C(=O)OCc2c1cc1n(c2=O)Cc2cc3cc(O)ccc3nc2-1` [(S)-10-Hydroxycamptothecin], for which the cell proliferation in experiment [1] (50 nM) came out at 4.11; in experiment [1] (500 nM), 1.46; in experiment [2] (50 nM), 7.4; in experiment [2] (500 nM), 5.84; in experiment [3] (50 nM) it was 2.21; in experiment [3] (500 nM) it was 0.765.
In the case of `Cc1cc(Nc2cc(N3CCN(C)CC3)nc(Sc3ccc(NC(=O)C4CC4)cc3)n2)n[nH]1` [VX-680 (Tozasertib, MK-0457)], the cell proliferation in experiment [1] (50 nM) is 91.1; in experiment [1] (500 nM), 79.9; in experiment [2] (50 nM), 72.2; in experiment [2] (500 nM) it was 69; in experiment [3] (50 nM), 64.5; in experiment [3] (500 nM) it was 57.8.
Turning to `C[C@]12CCC(=O)C=C1CC[C@@H]1[C@@H]2[C@@H](O)C[C@@]2(C)[C@H]1CC[C@]2(O)C(=O)CO` [Hydrocortisone], the cell proliferation in experiment [1] (50 nM) amounted to 95.7; in experiment [1] (500 nM), 81.2; in experiment [2] (50 nM) it was 97.8; in experiment [2] (500 nM), 85.1; in experiment [3] (50 nM) it was 96.1; in experiment [3] (500 nM) it was 87.3.
For `CN(C)CC[C@H](CSc1ccccc1)Nc1ccc(S(=O)(=O)NC(=O)c2ccc(N3CCN(Cc4ccccc4-c4ccc(Cl)cc4)CC3)cc2)cc1[N+](=O)[O-]`, the cell proliferation was 89.5 in experiment [1] (50 nM); 39.6 in experiment [1] (500 nM); 96.6 in experiment [2] (50 nM); 37.4 in experiment [2] (500 nM); 92 in experiment [3] (50 nM); 61.2 in experiment [3] (500 nM).
In the case of `O=c1[nH]nc(Sc2ncc([N+](=O)[O-])s2)n1-c1ccc2c(c1)OCCO2`, the cell proliferation in experiment [1] (50 nM) was determined as 98.1; in experiment [1] (500 nM), 94.6; in experiment [2] (50 nM) it was 102; in experiment [2] (500 nM), 97.9; in experiment [3] (50 nM) it was 100; in experiment [3] (500 nM) it was 99.3.
Regarding `CC[C@@](C)(Nc1ccnc(-c2c[nH]c3ncccc23)n1)C(=O)NCC(F)(F)F` [Decernotinib (VX-509)], the cell proliferation in experiment [1] (50 nM) amounted to 103; in experiment [1] (500 nM) it was 92.4; in experiment [2] (50 nM), 97.4; in experiment [2] (500 nM) it was 105; in experiment [3] (50 nM), 98.2; in experiment [3] (500 nM) it was 98.6.
With `CC[C@H](CO)Nc1nc(NCc2ccccc2)c2ncn(C(C)C)c2n1` [Roscovitine (Seliciclib,CYC202)], the cell proliferation in experiment [1] (50 nM) turned out to be 105; in experiment [1] (500 nM), 102; in experiment [2] (50 nM), 107; in experiment [2] (500 nM) it was 107; in experiment [3] (50 nM) it was 99.6; in experiment [3] (500 nM) it was 106.
Take `N#CC[C@H](C1CCCC1)n1cc(-c2ncnc3[nH]ccc23)cn1`: the cell proliferation amounted to 100 in experiment [1] (50 nM); 95.4 in experiment [1] (500 nM); 103 in experiment [2] (50 nM); 108 in experiment [2] (500 nM); 96.7 in experiment [3] (50 nM); 96.5 in experiment [3] (500 nM).
On to `COc1cc2ncnc(Oc3ccc(CC(=O)Nc4cnn(C(C)C)c4)cc3)c2cc1OC`, for which the cell proliferation in experiment [1] (50 nM) turned out to be 100; in experiment [1] (500 nM), 104; in experiment [2] (50 nM) it was 104; in experiment [2] (500 nM), 98.5; in experiment [3] (50 nM) it was 97.7; in experiment [3] (500 nM), 95.7.

The values are drawn from the supplement of paper PMC13172266.
